Some compounds were tested as several samples or in several runs, with calls that do not always agree. Activity calls are given as the source filed them. The calls were made as follows: active = hit-call score of the fitted dose curve at least 0.9, where 1 is the maximum; inactive = score below 0.9.
Experiment: ATG_TCF_b_cat_CIS: Attagene CIS-FACTORIAL HepG2 Assay for human T-Cell-Factor with beta-catenin (TCF/b-cat) (AID 2282965)
Conditions: HepG2 TCF/beta-catenin cis-reporter transcription, actives raise or lower the signal
Description: ATG_CIS is a cell-based, multiplexed-readout assay that uses HepG2, a human liver cell line, with measurements taken at 24 hours after chemical dosing in a 24-well plate.ATG_TCF_b_cat_CIS is one of 52 assay component(s) measured or calculated from the ATG_CIS assay. It is designed to make measurements of mRNA induction, a form of inducible reporter, as detected with fluorescence intensity signals by Reverse transcription polymerase chain reaction (RT-PCR) and Capillary electrophoresis technology.Data from the assay component ATG_TCF_b_cat_CIS was analyzed into 1 assay endpoint. This assay endpoint, ATG_TCF_b_cat_CIS, was analyzed with bidirectional fitting relative to DMSO as the negative control and baseline of activity. Using a type of inducible reporter, measures of mRNA for gain or loss-of-signal activity can be used to understand the reporter gene at the transcription factor-level as they relate to the gene TCF7 and TCF7L2 and LEF1 and TCF7L1. Furthermore, this assay endpoint can be referred to as a primary readout, because this assay has produced multiple assay endpoints where this one serves a reporter gene function. To generalize the intended target to other relatable targets, this assay endpoint is annotated to the dna binding intended target family, where the subfamily is HMG box protein.
Human liver HepG2 cells are transiently transfected with multiple reporter transcription units (MRTUs) in 6-well plates using FuGene 6 reagent (Roche; 3 ml FuGene/1 mg DNA). The MRTU constructs are regulated by a cis-regulating element (promoter). […] A major difference between the CIS and TRANS system is that in CIS activities of endogenous TFs are measured, whereas the TRANS assay evaluates changes in activities of exogenous, chimeric NR-Gal4 proteins. […] At the end of 24 hour incubation, total RNA was isolated using TriZol reagent (Invitrogen). The isolated RNA is then reverse-transcribed using oligo(dT) primer and Mo-MLV reverse transcriptase (Invitrogen) with DNAse I (Ambion) treatment for 30 min. The one-tenth of the produced cDNA was amplified by PCR using Taq DNA polymerase (Invitrogen) and two reporter sequence-specific primers. The PCR products were fluorescently labeled by primer extension with 6-arboxyfluorescein (6-FAM) 5'-labeled reporter sequence-specific primer (2 min at 95 C, 20 s at 68 C and 10 min at 72 C) and these products were digested with 5U of HpaI (New England Biolabs) for 2h at 37 C. The fragments were purified using Qiaquick PCR columns (Qiagen), analyzed on an ABI 3130xL genetic analyzer (Applied Biosystems) with peak positions identified by using a set of X-rhodamine (ROX)-labeled MapMarker1000 molecular weight standards (BioVentures). The raw capillary electrophoresis data was processed using Attagraph software (Attagene).

Structure (SMILES) | outcome | AC50
c1ccc2c(c1)Nc1ccccc1S2 | inactive | –
CCCCN(CCCC)N=O | inactive | –
O=P(Oc1ccccc1)(Oc1ccccc1)Oc1ccccc1 | inactive | –
CC(C)CBr | inactive | –
Oc1ccc(I)cc1 | inactive | –
CC(Cc1ccc(OCC(=O)O)cc1)NCC(O)c1csc(C(F)(F)F)n1 (stereo not given) | inactive | –
CC(=O)CCc1ccc2c(c1)OCO2 | inactive | –
C/C(=N\NC(=O)Nc1cc(F)cc(F)c1)c1ncccc1C(=O)O | inactive | –
CC(C)(C)c1ccc(O)cc1 | – | 148 µM (active)
Cc1cc(C)c(C(=O)P(=O)(c2ccccc2)c2ccccc2)c(C)c1 | inactive | –
COC(=O)C(F)(F)C(F)(F)OC(F)(C(F)(F)F)C(F)(F)OC(F)=C(F)F (stereo not given) | inactive | 9.92 µM (active)
FC(F)(F)C(F)(C(F)(F)F)C(F)(F)C(F)(F)CC1CO1 (stereo not given) | inactive | –
CSC(C)(C)C=NO | inactive | –
O=[N+]([O-])c1cc(Cl)ccc1Cl | inactive | –
CC(C)(C)N(NC(=O)c1ccc(Cl)cc1)C(=O)c1ccccc1 | inactive | –
O=C(O)C(F)(F)C(F)(F)C(=O)O | inactive | –
ClC(Cl)c1ccccc1 | inactive | –
CO/N=C(/C(=O)OC)c1ccccc1COc1ccccc1C | inactive | –
CCOP(=S)(OCC)SCSc1ccc(Cl)cc1 | inactive | –
O=C(O)C(Cl)Cl | inactive | –

Structure (SMILES) | outcome | AC50
c1ccc(OP(Oc2ccccc2)Oc2ccccc2)cc1 | – | 100 µM (active)
CCOP(=S)(OCC)SCSCC | inactive | –
CCOP(=S)(OCC)SCn1nnc2ccccc2c1=O | inactive | –
CCOC(=O)c1ccccc1C(=O)OCC | inactive | –
O=C(O)C(F)(F)OC(F)(F)C(F)(F)OC(F)(F)F | inactive | –
O=C(O)C=CC(F)(C(F)(F)F)C(F)(F)F | inactive | –
CCCCN(CCCC)SN(C)C(=O)Oc1cccc2c1OC(C)(C)C2 | inactive | –
CCN(CC)c1ccccc1 | inactive | –
COC(N)=O | inactive | –
C=C(C)C(=O)OCC1CO1 (stereo not given) | inactive | –
O=c1[nH]c2ccccc2c(=O)o1 | inactive | –
CCNc1nc(Cl)nc(NC(C)(C)C)n1 | inactive | –
CC(O)C#N (stereo not given) | inactive | –
Oc1ccccc1Br | inactive | –
CC(Cl)(Cl)C(=O)O | inactive | –
CCOP(=S)(Oc1ccc([N+](=O)[O-])cc1)c1ccccc1 (stereo not given) | inactive | –
CCOP(=S)(S)OCC | inactive | –
c1nc[nH]n1 | inactive | –
N#Cc1ccc(O)cc1 | inactive | –

From PubChem BioAssay (EPA / NIEHS)
